# From paper PMC7862700, “An all-to-all approach to the identification of sequence-specific readers for epigenetic DNA modifications on cytosine”
# Key:
# Assay in all cases: DAPPL (digital affinity profiling via proximity ligation, sequencing); 10 mM Tris-HCl pH 7.5, 50 mM NaCl, 1 mM DTT, 4% glycerol, room temperature, 30 min; GST-TFs on glutathione beads, 16-mer random dsDNA library, 0.1% formaldehyde crosslink after washing; high values mean tight binding
# [1] = biological target: T1, FEV (Homo sapiens, UniProt Q99581 1-238); conditions: protein: recombinant; tags: N-terminal GST; dsDNA, one strand shown
# T1 sequence: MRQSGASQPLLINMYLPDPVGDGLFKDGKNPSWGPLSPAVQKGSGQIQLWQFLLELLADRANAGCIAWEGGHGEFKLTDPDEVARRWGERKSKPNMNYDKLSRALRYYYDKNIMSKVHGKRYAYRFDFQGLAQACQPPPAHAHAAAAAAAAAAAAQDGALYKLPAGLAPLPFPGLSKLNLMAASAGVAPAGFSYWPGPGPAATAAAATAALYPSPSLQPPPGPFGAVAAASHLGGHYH
# In short: (§1)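 Human transcription factors carrying a GST fusion were produced in yeast, bound to glutathione beads, tagged with DNA barcodes and pooled together with a tag-only sample. Each pool was held with 200 nmole of a random double-stranded 16-mer DNA library in Tris/NaCl/DTT/glycerol buffer for 30 min at room temperature, then washed, crosslinked in 0.1% formaldehyde, proximity-ligated with BsaI/T4 ligase (1 h, 37 °C), PCR-amplified and sequenced on an Illumina NextSeq500. Binding signal is the read frequency of each hexamer for a given factor divided by its frequency in the tag-only sample.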
# [2] = biological target: ETV5 (Homo sapiens, UniProt P41161 1-510); conditions: protein: recombinant; tags: N-terminal GST; dsDNA, one strand shown
# In short: as §1
# [3] = biological target: HSF1 (Homo sapiens, UniProt Q00613 1-529); conditions: protein: recombinant; tags: N-terminal GST; chain copies: 3; dsDNA, one strand shown
# In short: as §1
# [4] = biological target: T2, SPIC (Homo sapiens, UniProt Q8N5J4 1-248); conditions: protein: recombinant; tags: N-terminal GST; dsDNA, one strand shown
# T2 sequence: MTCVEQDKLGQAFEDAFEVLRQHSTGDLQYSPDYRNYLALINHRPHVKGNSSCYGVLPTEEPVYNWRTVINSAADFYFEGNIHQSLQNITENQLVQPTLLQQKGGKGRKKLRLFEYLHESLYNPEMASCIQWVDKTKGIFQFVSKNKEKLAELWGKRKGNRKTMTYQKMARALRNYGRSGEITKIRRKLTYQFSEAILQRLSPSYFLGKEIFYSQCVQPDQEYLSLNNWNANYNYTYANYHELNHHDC
# In short: as §1
# [5] = biological target: ELF4 (Homo sapiens, UniProt Q99607 1-663); conditions: protein: recombinant; tags: N-terminal GST; dsDNA, one strand shown
# In short: as §1
# [6] = biological target: T3, ELK4 (Homo sapiens, UniProt P28324-2 1-405); conditions: protein: recombinant; tags: N-terminal GST; dsDNA, one strand shown
# T3 sequence: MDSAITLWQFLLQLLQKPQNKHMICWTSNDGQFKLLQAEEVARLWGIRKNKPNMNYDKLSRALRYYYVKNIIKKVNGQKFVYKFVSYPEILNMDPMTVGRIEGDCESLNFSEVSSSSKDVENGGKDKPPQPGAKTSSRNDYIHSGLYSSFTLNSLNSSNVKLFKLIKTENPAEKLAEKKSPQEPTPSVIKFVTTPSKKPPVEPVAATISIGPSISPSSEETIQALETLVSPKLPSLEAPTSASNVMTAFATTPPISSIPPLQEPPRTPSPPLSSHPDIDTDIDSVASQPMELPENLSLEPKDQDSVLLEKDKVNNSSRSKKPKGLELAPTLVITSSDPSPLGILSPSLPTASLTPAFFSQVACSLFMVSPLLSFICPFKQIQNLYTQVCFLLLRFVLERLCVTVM
# In short: as §1
# [7] = biological target: T4, ETV2 (Homo sapiens, UniProt O00321 1-342); conditions: protein: recombinant; tags: N-terminal GST; dsDNA, one strand shown
# T4 sequence: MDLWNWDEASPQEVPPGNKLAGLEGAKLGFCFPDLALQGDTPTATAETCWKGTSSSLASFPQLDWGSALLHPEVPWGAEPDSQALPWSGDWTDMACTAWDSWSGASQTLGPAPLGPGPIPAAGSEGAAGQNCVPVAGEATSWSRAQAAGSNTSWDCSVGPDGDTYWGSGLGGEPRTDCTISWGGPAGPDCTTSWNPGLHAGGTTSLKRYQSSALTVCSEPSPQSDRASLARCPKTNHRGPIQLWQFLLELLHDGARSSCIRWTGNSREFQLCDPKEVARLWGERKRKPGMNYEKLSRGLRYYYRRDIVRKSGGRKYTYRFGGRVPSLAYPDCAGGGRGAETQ
# In short: as §1
# [8] = biological target: T5, ELF3 (Homo sapiens, UniProt P78545 1-371); conditions: protein: recombinant; tags: N-terminal GST; dsDNA, one strand shown
# T5 sequence: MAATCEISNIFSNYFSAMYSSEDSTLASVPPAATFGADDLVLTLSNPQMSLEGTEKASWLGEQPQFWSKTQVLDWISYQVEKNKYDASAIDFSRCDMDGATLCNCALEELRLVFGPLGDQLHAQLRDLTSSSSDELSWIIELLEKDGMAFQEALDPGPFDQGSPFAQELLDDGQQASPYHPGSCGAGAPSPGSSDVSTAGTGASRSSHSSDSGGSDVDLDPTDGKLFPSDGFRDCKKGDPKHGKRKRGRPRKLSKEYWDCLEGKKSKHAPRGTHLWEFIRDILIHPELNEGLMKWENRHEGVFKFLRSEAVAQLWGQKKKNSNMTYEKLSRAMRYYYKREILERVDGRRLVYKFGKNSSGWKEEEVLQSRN
# In short: as §1
# [9] = biological target: CRX (Homo sapiens, UniProt O43186 1-299); conditions: protein: recombinant; tags: N-terminal GST; dsDNA, one strand shown
# In short: as §1
# [10] = biological target: ETV1 (Homo sapiens, UniProt P50549 1-477); conditions: protein: recombinant; tags: N-terminal GST; dsDNA, one strand shown
# In short: as §1
# [11] = biological target: T6, ERF (Homo sapiens, UniProt P50548 1-548); conditions: protein: recombinant; tags: N-terminal GST; dsDNA, one strand shown
# T6 sequence: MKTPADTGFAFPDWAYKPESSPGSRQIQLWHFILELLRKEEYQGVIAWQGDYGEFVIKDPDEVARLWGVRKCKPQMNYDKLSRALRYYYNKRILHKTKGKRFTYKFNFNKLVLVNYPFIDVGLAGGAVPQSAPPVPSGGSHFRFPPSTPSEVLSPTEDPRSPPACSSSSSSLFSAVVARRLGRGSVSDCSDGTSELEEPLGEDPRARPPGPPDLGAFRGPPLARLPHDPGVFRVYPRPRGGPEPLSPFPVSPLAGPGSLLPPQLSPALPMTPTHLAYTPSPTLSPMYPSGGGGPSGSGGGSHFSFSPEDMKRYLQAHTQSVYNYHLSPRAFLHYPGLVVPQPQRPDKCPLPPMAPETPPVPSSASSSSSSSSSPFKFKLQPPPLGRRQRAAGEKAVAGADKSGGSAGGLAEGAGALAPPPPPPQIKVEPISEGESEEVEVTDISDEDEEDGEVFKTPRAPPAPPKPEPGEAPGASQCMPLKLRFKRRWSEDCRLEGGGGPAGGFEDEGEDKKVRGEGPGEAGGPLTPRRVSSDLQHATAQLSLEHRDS
# In short: as §1
# [12] = biological target: T7, ETV3L (Homo sapiens, UniProt Q6ZN32 1-361); conditions: protein: recombinant; tags: N-terminal GST; dsDNA, one strand shown
# T7 sequence: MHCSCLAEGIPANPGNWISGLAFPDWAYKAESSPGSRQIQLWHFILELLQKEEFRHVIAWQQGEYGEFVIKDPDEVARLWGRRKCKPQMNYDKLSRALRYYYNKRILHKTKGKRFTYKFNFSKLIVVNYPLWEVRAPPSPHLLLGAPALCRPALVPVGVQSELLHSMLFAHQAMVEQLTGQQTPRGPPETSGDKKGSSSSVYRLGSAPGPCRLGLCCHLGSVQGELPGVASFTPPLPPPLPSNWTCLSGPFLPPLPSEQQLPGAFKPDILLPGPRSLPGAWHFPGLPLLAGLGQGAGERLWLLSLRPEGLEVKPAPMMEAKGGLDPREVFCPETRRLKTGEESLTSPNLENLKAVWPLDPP
# In short: as §1
# [13] = biological target: T8, ETS2 (Homo sapiens, UniProt P15036 1-469); conditions: protein: recombinant; tags: N-terminal GST; dsDNA, one strand shown
# T8 sequence: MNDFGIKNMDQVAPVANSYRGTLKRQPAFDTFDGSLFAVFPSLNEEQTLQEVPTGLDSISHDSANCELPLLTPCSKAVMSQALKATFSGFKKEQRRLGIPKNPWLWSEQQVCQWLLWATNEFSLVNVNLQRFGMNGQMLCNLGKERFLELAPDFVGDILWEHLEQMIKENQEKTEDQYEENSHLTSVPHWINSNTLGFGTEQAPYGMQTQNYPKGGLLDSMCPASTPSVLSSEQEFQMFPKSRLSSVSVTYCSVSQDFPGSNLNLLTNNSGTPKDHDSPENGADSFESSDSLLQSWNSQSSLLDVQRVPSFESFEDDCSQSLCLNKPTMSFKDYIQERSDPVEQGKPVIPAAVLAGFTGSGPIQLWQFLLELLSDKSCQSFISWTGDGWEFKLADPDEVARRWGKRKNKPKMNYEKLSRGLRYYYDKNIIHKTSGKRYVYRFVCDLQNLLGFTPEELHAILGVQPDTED
# In short: as §1
# [14] = biological target: T9, SPDEF (Homo sapiens, UniProt O95238 1-335); conditions: protein: recombinant; tags: N-terminal GST; dsDNA, one strand shown
# T9 sequence: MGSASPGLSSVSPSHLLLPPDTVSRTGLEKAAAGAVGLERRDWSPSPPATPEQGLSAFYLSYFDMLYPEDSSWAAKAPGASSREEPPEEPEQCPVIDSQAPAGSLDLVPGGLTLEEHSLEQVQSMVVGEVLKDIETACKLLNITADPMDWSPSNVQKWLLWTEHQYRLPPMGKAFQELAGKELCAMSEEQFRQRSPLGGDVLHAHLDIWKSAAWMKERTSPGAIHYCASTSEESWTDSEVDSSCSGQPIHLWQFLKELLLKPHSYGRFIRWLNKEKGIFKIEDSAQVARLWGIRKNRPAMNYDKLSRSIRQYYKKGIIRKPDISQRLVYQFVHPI
# In short: as §1
# [15] = biological target: T10, ETV7 (Homo sapiens, UniProt Q9Y603 1-341); conditions: protein: recombinant; tags: N-terminal GST; dsDNA, one strand shown
# T10 sequence: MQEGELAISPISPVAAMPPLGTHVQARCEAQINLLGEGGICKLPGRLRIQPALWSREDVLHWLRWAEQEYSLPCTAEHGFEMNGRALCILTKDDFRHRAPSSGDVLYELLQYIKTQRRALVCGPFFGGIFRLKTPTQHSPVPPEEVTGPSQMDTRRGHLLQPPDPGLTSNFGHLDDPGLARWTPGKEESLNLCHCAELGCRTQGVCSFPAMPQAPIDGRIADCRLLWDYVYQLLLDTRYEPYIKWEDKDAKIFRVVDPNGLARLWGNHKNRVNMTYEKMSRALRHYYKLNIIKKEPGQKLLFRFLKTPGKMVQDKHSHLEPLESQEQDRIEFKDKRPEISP
# In short: as §1
# [16] = biological target: T11, ELF5 (Homo sapiens, UniProt Q9UKW6-2 1-255); conditions: protein: recombinant; tags: N-terminal GST; dsDNA, one strand shown
# T11 sequence: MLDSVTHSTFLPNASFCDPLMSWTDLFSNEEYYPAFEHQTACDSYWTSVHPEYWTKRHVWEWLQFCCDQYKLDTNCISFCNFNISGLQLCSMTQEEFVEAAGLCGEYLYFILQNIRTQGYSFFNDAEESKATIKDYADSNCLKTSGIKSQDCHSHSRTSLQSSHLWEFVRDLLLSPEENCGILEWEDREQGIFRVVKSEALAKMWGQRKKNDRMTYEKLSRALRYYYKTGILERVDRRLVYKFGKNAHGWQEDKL
# In short: as §1
# [17] = biological target: T12, ETV3 (Homo sapiens, UniProt P41162-2 1-143); conditions: protein: recombinant; tags: N-terminal GST; dsDNA, one strand shown
# T12 sequence: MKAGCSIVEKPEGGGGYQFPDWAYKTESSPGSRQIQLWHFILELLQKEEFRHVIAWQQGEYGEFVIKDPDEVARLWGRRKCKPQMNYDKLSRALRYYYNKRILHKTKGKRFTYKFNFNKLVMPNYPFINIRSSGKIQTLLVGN
# In short: as §1
# [18] = biological target: ETV6 (Homo sapiens, UniProt P41212 1-452); conditions: protein: recombinant; tags: N-terminal GST; dsDNA, one strand shown
# In short: as §1
# ELF4, sequence (Q99607 whole entry): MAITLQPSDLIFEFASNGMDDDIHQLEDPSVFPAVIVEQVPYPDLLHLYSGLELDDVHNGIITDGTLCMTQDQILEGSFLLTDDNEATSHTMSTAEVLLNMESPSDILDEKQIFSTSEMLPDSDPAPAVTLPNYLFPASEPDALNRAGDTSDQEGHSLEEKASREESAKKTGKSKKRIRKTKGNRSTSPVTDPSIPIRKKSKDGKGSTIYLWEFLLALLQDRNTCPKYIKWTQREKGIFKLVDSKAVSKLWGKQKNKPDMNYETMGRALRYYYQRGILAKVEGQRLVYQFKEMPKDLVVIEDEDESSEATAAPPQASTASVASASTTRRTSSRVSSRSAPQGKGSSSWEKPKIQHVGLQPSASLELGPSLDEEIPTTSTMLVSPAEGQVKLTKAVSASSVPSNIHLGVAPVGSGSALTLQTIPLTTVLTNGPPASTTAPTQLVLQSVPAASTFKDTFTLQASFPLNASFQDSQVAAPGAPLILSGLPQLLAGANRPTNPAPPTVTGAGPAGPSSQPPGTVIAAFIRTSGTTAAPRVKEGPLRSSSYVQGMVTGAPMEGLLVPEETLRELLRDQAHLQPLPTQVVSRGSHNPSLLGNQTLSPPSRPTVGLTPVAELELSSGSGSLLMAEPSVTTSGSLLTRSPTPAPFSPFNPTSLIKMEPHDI
# ETV6, sequence (P41212 whole entry): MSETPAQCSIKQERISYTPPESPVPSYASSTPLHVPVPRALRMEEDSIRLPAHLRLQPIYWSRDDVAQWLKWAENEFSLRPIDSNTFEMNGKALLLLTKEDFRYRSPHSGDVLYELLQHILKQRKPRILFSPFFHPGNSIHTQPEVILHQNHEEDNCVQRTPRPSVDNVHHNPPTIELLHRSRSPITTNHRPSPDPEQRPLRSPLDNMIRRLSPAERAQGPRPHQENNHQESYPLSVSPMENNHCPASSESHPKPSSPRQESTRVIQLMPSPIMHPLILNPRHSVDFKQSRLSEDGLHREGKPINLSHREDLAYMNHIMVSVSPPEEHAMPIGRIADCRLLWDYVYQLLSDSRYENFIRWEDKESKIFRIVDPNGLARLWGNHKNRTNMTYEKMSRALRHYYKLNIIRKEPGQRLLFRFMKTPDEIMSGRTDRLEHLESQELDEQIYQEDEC
# HSF1, sequence (Q00613 whole entry): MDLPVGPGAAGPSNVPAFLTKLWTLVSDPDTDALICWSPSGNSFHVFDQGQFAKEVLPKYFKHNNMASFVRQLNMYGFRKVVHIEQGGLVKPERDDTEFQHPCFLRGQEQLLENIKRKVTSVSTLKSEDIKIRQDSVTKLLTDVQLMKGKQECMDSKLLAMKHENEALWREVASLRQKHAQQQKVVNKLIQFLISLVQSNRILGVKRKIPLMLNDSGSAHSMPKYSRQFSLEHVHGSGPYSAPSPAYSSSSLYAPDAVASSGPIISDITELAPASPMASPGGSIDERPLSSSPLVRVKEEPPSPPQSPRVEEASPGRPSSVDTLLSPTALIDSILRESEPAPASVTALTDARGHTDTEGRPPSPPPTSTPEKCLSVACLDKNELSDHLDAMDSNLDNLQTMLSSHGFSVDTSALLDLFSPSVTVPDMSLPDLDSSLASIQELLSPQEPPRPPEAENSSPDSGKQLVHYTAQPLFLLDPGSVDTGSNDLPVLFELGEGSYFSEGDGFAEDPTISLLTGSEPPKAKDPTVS
# CRX, sequence (O43186 whole entry): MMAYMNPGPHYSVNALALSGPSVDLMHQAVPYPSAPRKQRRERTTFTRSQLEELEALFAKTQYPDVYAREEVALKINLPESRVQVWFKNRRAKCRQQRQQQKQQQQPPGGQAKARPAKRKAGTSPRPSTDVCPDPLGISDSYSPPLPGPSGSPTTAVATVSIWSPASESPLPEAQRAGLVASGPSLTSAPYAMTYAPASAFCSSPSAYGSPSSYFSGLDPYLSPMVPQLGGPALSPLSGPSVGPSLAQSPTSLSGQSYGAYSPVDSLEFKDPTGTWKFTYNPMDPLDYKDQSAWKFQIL
# ETV5, sequence (P41161 whole entry): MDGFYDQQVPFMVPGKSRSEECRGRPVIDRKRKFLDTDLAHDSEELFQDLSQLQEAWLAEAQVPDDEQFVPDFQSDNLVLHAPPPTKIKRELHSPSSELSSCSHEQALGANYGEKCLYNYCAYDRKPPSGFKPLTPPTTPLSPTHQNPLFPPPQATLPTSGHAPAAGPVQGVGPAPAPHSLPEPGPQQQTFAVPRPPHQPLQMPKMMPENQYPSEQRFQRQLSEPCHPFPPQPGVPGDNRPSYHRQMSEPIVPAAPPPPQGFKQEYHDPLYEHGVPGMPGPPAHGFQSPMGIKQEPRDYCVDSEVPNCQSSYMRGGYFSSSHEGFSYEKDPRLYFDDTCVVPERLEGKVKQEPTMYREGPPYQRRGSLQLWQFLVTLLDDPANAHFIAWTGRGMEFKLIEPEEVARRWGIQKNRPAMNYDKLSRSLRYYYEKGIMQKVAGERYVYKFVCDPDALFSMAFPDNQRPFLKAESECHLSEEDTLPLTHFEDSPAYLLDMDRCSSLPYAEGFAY
# ETV1, sequence (P50549 whole entry): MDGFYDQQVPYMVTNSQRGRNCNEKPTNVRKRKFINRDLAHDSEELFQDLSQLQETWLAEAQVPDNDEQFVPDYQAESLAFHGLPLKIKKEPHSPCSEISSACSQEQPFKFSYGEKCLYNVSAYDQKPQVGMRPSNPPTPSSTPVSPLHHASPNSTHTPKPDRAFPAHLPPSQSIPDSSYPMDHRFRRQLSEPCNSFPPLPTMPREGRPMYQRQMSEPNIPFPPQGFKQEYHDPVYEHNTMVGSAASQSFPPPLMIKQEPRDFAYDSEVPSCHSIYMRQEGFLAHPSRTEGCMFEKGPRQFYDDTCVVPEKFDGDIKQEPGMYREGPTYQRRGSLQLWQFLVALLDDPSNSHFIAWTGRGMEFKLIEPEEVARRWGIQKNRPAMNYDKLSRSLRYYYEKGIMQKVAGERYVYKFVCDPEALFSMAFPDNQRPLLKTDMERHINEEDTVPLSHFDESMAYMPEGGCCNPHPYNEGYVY
sequence,measurement,setting,value
CCCGTA,binding signal,[1],"1.16 fold enrichment (6-mer frequency, TF over GST control)"
same,binding signal,[2],"1.25 fold enrichment (6-mer frequency, TF over GST control)"
same,binding signal,[3],"1.22 fold enrichment (6-mer frequency, TF over GST control)"
same,binding signal,[4],"1.31 fold enrichment (6-mer frequency, TF over GST control)"
same,binding signal,[5],"1.16 fold enrichment (6-mer frequency, TF over GST control)"
same,binding signal,[6],"1.21 fold enrichment (6-mer frequency, TF over GST control)"
same,binding signal,[7],"1.3 fold enrichment (6-mer frequency, TF over GST control)"
same,binding signal,[8],"1.14 fold enrichment (6-mer frequency, TF over GST control)"
same,binding signal,[9],"1.17 fold enrichment (6-mer frequency, TF over GST control)"
same,binding signal,[10],"1.16 fold enrichment (6-mer frequency, TF over GST control)"
same,binding signal,[11],"1.09 fold enrichment (6-mer frequency, TF over GST control)"
same,binding signal,[12],"1.19 fold enrichment (6-mer frequency, TF over GST control)"
same,binding signal,[13],"1.2 fold enrichment (6-mer frequency, TF over GST control)"
same,binding signal,[14],"1.24 fold enrichment (6-mer frequency, TF over GST control)"
same,binding signal,[15],"1.12 fold enrichment (6-mer frequency, TF over GST control)"
same,binding signal,[16],"1.21 fold enrichment (6-mer frequency, TF over GST control)"
same,binding signal,[17],"1.21 fold enrichment (6-mer frequency, TF over GST control)"
same,binding signal,[18],"1.25 fold enrichment (6-mer frequency, TF over GST control)"
